AMA1-RON2 inh: AMA1-RON2 (P. falciparum) interaction inhibition. AlphaScreen AMA1-biotinylated RON2 peptide binding. Potency, µM (titrated, usually from 58.2 µM), actives largely listed as inhibitors. hit rate 0.2% among 360,000. AID 720542; note: nearly all actives have a fitted effect of over 45% in size
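AMA1 (3D7) with his tag at 25 nM final met compounds first, then biotinylated RON2 peptide at 25 nM; detection used donor plus acceptor beads, 10 µg/mL apiece, read by AlphaScreen after 30 min at room temperature.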
SARS PLpro yeast: SARS-CoV PLP inhibition in yeast. AID 485353. Potency, µM (top dose mostly 32.9 µM), usual class: activators. S. cerevisiae expressing SARS-CoV PLpro, growth rescue. hit rate 0.19% among 330,000; calls by dose curve; note: nearly all actives have a fitted effect of over 55% in size
Shiga toxin inh: blocks Shiga toxin action in Vero cells; hit rate 9.2% among 290,000; inhibition, % at 38.7 µM; Vero cells, Shiga toxin protein synthesis inhibition reporter; AID 2315; in the data active = inhibition mostly above about 28%, no sharp cut-off; inactive = mostly below about 43%
AmpC no deterg: inhibitors of E. coli AmpC beta-lactamase without detergent; AID 485341; Potency, µM (doses to about 57.1 µM), actives largely listed as inhibitors; P00811; hit rate 0.52% among 330,000; AmpC nitrocefin hydrolysis, absorbance 480 nm, 0.0001% Triton; note: nearly all actives have a fitted effect of over 20% in size
Target sequence (P00811 whole entry, looked up): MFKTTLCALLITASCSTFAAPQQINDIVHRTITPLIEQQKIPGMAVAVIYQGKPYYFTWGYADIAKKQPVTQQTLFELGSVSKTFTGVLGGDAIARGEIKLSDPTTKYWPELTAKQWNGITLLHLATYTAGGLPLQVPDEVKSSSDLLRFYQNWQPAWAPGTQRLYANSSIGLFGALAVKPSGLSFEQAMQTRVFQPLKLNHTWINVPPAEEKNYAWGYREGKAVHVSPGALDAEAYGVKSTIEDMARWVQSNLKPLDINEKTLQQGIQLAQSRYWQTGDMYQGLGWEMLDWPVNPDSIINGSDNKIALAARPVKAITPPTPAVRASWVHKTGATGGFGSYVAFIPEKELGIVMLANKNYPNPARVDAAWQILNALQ
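20 mM phosphate pH 7.0 + 0.01% (detergent screen) or 0.0001% Triton X-100; 5.3 nM AmpC reagent; cpd preinc 15 min RT; nitrocefin (800 uM stock) to start; A480 q20 s × 4 min; Activity was normalised to no-enzyme and no-compound control wells.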
AmpC inh detg: AmpC beta-lactamase inhibition with detergent present | AID 485294 | hit rate 0.041% among 370,000 | AmpC hydrolysis of nitrocefin, absorbance 480 nm, 0.01% Triton | Potency, µM (titrated, usually from 114 µM), hits mostly inhibitors; note: nearly all actives have a fitted effect of over 25% in size
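20 mM phosphate pH 7.0 + 0.01% (detergent screen) or 0.0001% Triton X-100; 5.3 nM AmpC reagent; cpd preinc 15 min RT; nitrocefin (800 uM stock) to start; A480 q20 s × 4 min; Activity was normalised to no-enzyme and no-compound control wells.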
Cycloheximide cs: affects cycloheximide protein synthesis inhibition readout, counter-screen. cell reporter, cycloheximide protein synthesis inhibition counterscreen. max response, %. hit rate 12% among 300,000. AID 2314; in the data active = max response mostly above about 13%, no sharp cut-off; inactive = mostly below about 14%; note: read at 38.3 µM for the half of the compounds with a filed dose
Of the large screens only hits and unclear results are named; the others gave an inactive call. The full list was thinned out, with hits kept by preference. Unless noted, calls come from the whole dose curve; as a rule, active = well fitted curve in the direction sought with a large enough effect; inconclusive = small, poorly fitted or top-dose-only effect, or another doubt; inactive = no such curve, though single readings can be large; an effect the other way counts as inactive or inconclusive.

COC(=O)c1ccc(-n2c(C)cc(/C=N/Nc3nc(C)cc(=O)[nH]3)c2C)cc1	none
CCCCOc1ccc(-c2[nH]ncc2C=O)cc1	Shiga toxin inh 117, Cycloheximide cs 37
Cc1cc(C)n(-c2nc(NC(C)(C)C)nc(NC(C)(C)C)n2)n1	none
COC(=O)C(Cc1ccccc1)NC(=O)C(CC(C)C)NC(=O)OC(C)(C)C (configuration not stated)	AmpC inh detg inconclusive
Cn1c(CNc2ccc(F)cc2)nc2ccccc21	Shiga toxin inh 71.4, Cycloheximide cs 34.3
CN(c1ccc(C(=O)NCCSCc2ccco2)cc1)S(C)(=O)=O	Shiga toxin inh 41, Cycloheximide cs 30
CCOc1ccc(C(=O)NC(Cc2ccccc2)C(=O)OC)cc1 (configuration not stated)	Shiga toxin inh 73, Cycloheximide cs 41
COCCNC(=O)c1cnn(-c2cccc(C)c2)c1-n1cccc1	none (no result: AMA1-RON2 inh, SARS PLpro yeast, Shiga toxin inh, AmpC no deterg, Cycloheximide cs)
c1ccc(-c2nc(-c3ccccn3)no2)cc1	none
CCOc1ccc(NC(=O)C2CCC(N3C(=O)C4CC=CCC4C3=O)CC2)cc1 (configuration not stated)	none
C#CCNC(=O)C1=C[C@H](c2ccc(Br)cc2)C[C@H](OCCCCO)O1	Shiga toxin inh 31, Cycloheximide cs 12
Fc1ccc(-[n+]2nc(Nc3ccccc3)sc2-c2c3ccccc3cc3ccccc23)cc1	AMA1-RON2 inh inconclusive, Shiga toxin inh 41, Cycloheximide cs 32
O=c1c2ccccc2cnn1-c1ccc(Cl)cc1	Shiga toxin inh 93.0, AmpC inh detg inconclusive, Cycloheximide cs 35.5
COc1ccc(NC(=O)CSc2ccccc2)c([N+](=O)[O-])c1	AMA1-RON2 inh inconclusive, Shiga toxin inh 99, Cycloheximide cs 60
COc1ccc(S(=O)(=O)Nc2nccs2)cc1OC	none
CCN1CCC2(CC1)Oc1c(OC)cccc1C1CC(c3cccnc3)=NN12 (configuration not stated)	Shiga toxin inh 55, Cycloheximide cs 44
Cc1cc(C)cc(N(CC(=O)Nc2ccc(C)cc2Cl)S(=O)(=O)c2c(C)[nH]c(=O)[nH]c2=O)c1	none
COc1cc(C)ccc1OCCCOc1ccccc1Cl	Shiga toxin inh 93, Cycloheximide cs 51
CC1CCC(C(C)C)C(OP(=O)(c2ccc(N(C)C)cc2)C(O)c2cccnc2)C1 (configuration not stated)	none (no result: AMA1-RON2 inh)
COc1ccc(-c2cc(C(=O)N3CCN(c4ccccc4OC)CC3)no2)cc1	none
COc1cccc(OC)c1C(=O)Nc1ccc2c3c(cccc13)CC2	none
O=C(CSc1nnc2ccc(-c3cccnc3)nn12)Nc1ccc(F)cc1	none (no result: Shiga toxin inh, Cycloheximide cs)
Cc1ccccc1NC(=O)CSc1n[nH]c(-c2ccccn2)n1	AMA1-RON2 inh 8.9µM
CCC1(C)NC(=O)N(/N=C/c2cc(OC)c(O)c(OC)c2)C1=O (configuration not stated)	none
O=c1[nH]c(C2CCCN(S(=O)(=O)Cc3ccccc3)C2)nc2c1nnn2Cc1cccc(Cl)c1 (configuration not stated)	none
COC(=O)/C(=C\Nc1ccc(Cl)cc1Cl)NC(=O)c1ccc(Cl)cc1Cl	Shiga toxin inh 80, Cycloheximide cs 19 (no result: SARS PLpro yeast, AmpC no deterg)
COc1ccc(-n2nc(N)c(C(N)=O)n2)cc1	Cycloheximide cs 33
Cc1ccc(C)c(NC(=O)c2nc(Cl)ccc2Cl)c1	AmpC inh detg inconclusive, Cycloheximide cs 26
Nc1ccccc1SCC(=O)Nc1ccc2c(c1)OCCO2	Shiga toxin inh 87, Cycloheximide cs 37
C=CCN=c1scc(-c2ccc(F)cc2)n1/N=C/c1ccccn1	AMA1-RON2 inh inconclusive, Shiga toxin inh 90, Cycloheximide cs 19
O=C(Cn1ccn(-c2ccc(F)c(Cl)c2)c(=O)c1=O)NCCc1ccccc1	none (no result: Shiga toxin inh, Cycloheximide cs)
O=C(NCc1ccccc1)c1ccc(Cl)cc1	none
COc1ccc(-n2c(=O)[nH]cc(C(=O)Nc3ccc4c(c3)OCCO4)c2=O)cc1OC	none
CC(=O)Nc1ccc(NC(=O)COC(=O)c2ccc(S(=O)(=O)NCc3ccco3)cc2)cc1	none (no result: Shiga toxin inh, AmpC inh detg, Cycloheximide cs)
O=C(Nc1ccc(-c2nc3cccnc3s2)cc1)c1cccnc1Cl	Shiga toxin inh 57, Cycloheximide cs 66
Cc1ccc(C(=O)NCc2ccc3c(c2)OCO3)cc1	Cycloheximide cs 13
O=C(COC(=O)c1ncc(Cl)c(Cl)c1Cl)NC1CCCCCC1	none (no result: Shiga toxin inh, Cycloheximide cs)
COc1ccc2c(c1)O/C(=C\c1sccc1C)C2=O	Cycloheximide cs 24
COc1ccc2nc(C)cc(SCC(=O)NNC(=O)COc3ccccc3)c2c1	none
Cc1ccc(C(=O)OCC(=O)Nc2cc(Cl)ccc2C#N)o1	none (no result: SARS PLpro yeast, Shiga toxin inh, AmpC no deterg, AmpC inh detg, Cycloheximide cs)
Cc1ccc(-n2ncc3c(=O)n(Cc4ccccc4C)cnc32)cc1C	none (no result: AMA1-RON2 inh, SARS PLpro yeast, Shiga toxin inh, AmpC no deterg, Cycloheximide cs)
O=[N+]([O-])c1ccccc1OCCCN1CCc2ccccc2C1	AmpC inh detg inconclusive, Cycloheximide cs 9.9
Cc1ccc(NC(=S)N/N=C/c2ccc([N+](=O)[O-])s2)cc1	Shiga toxin inh active, AmpC inh detg inconclusive, Cycloheximide cs 46.9
OCCCNc1cc(-c2ccnc(Nc3cccc(Cl)c3)n2)ccn1	Shiga toxin inh 37, Cycloheximide cs 23
COCCOc1cnn(-c2cc(Oc3ccc(C)cc3)ncn2)c(=O)c1Cl	none
N/C(=N\OC(=O)c1cccc(C(F)(F)F)c1)c1cnccn1	SARS PLpro yeast inconclusive, Shiga toxin inh 59, AmpC inh detg inconclusive, Cycloheximide cs 30
C=CC[C@@H](CC(=O)N[C@@H](CO)Cc1ccccc1)C(=O)NC[C@H](OC(=O)[C@@H](CC=C)Cc1ccc(F)cc1)c1ccccc1	none (no result: Shiga toxin inh, AmpC inh detg, Cycloheximide cs)
COCCNc1cnn(-c2ccccc2)c(=O)c1Cl	Shiga toxin inh 39.0, Cycloheximide cs 25.3

From PubChem
